Rows were chosen to be rich in hits. Some 19% of all compounds tested hit in one or more screens of this group.
HT1080 IDH1KD tx – qHTS for induction of synthetic lethality in tumor cells producing 2HG: qHTS for the HT-1080-IDH1KD cell line. Potency, µM (doses to about 46.1 µM), hits mostly cytotoxic. actives 2% (n = 360,000). HT-1080 IDH1 knockdown viability, ATP luminescence, 48 h
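After a 2 h attachment period, IDH1KD HT-1080 cells took pin-transferred compound for 48 h at 37 °C; ATP-based luminescence after 10 min room-temperature reagent incubation reported viability.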
HT1080-NT tox – qHTS for induction of synthetic lethality in tumor cells producing 2HG: qHTS for the HT-1080-NT fibrosarcoma cell line. Potency, µM (titrated, usually from 46.1 µM), most hits filed as cytotoxic. AID 686970, 2013. actives 1.6% (n = 360,000). HT-1080-NT fibrosarcoma viability, CellTiter-Glo ATP luminescence, 48 h;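 also: NT is the 2HG producing partner of a matched IDH1 knockdown line; nearly all actives have a fitted effect of over 55% in size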
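Viability of the 2HG-overproducing fibrosarcoma line after 48 hours of compound exposure at 37 degrees C was determined by luminescence with CellTiter-Glo, and concentration-effect curves were then fitted and categorized.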
IL-1B inflam inh – qHTS for Inhibitors of Inflammasome Signaling: IL-1-beta AlphaLISA Primary Screen; THP-1 LPS/ATP IL-1B secretion, AlphaLISA, 16 h; stronger effect = lower value; activity change, % at 57.5 µM; actives 4.7% (n = 360,000); AID 743279, 2014; in the data active = activity change below about -50%; inconclusive = mostly about -30% to -49%
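Secreted IL-1B measured by AlphaLISA bead assay after 16 h compound exposure of THP-1 cells; compounds (final up to 57.5 uM) added 1 h before LPS (250 ng/mL) and ATP (1.25 mM) stimulation; lower signal means less secretion.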
DT40 TDP1 CPT – qHTS for Inhibitors of human tyrosyl-DNA phosphodiesterase 1 (TDP1): qHTS in cells in presence of CPT | AID 686979, 2013 | chicken DT40 Tdp1-/-;hTDP1 cells + 20 nM CPT, ATP luminescence, 48 h | actives 12% (n = 420,000) | Potency, µM (highest dose often 46.2 µM), most hits filed as inhibitors; also: nearly all actives have a fitted effect of over 55% in size
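Cell growth measured by CellTiter-Glo luminescence after a minimum 48 h, 37 C compound exposure with 20 nM CPT in Tdp1-knockout DT40 cells stably expressing hTDP1, seeded 400/well; qHTS titration format.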
TDP1 cell noCPT – qHTS for Inhibitors of human tyrosyl-DNA phosphodiesterase 1 (TDP1): qHTS in cells in absence of CPT; DT40 Tdp1-/- hTDP1 cells, no CPT, ATP luminescence, 48 h; Potency, µM (doses to about 46.2 µM), usual class: inhibitors; actives 15% (n = 420,000); AID 686978, 2013; also: nearly all actives have a fitted effect of over 55% in size
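Growth kinetics read by CellTiter-Glo luminescence after ≥48 hr at 37 °C. Cells: DT40 Tdp1-/- stably carrying human TDP1, 400 per well, compound exposure in the absence of CPT (DMSO vehicle).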
Hits are given with their value; - = inactive; ? = inconclusive; . = no result shown; [ ] = remark or other dose. Unless noted, calls follow the shape of the dose curve; as a rule, active = well fitted curve in the direction sought with a large enough effect; inconclusive = small, poorly fitted or top-dose-only effect, or another doubt; inactive = no such curve, though single readings can be large; an effect the other way counts as inactive or inconclusive.

SMILES	HT1080 IDH1KD tx	HT1080-NT tox	IL-1B inflam inh	DT40 TDP1 CPT	TDP1 cell noCPT
COc1ccccc1N1CCN(S(=O)(=O)c2ccc3c(c2)CC(C)N3C(C)=O)CC1 (stereo not given)	-	-	-	?	?
O=C(Nc1ccc(Nc2ccccc2)cc1)c1cccc(F)c1	-	-	-	?	18µM
Cc1cccc(-c2noc(CCCC(=O)NC3CCCC3)n2)c1	-	-	-	?	?
Cc1csc(SCC(=O)Nc2cc(S(=O)(=O)N(C)C)ccc2C)n1	-	-	-	-	-
COc1ccc(Cc2nnc(Cl)c3ccccc23)cc1OC	-	-	-	-	-
O=C(NC12CC3CC(CC(C3)C1)C2)N1CCC(O)(c2ccc3c(c2)OCO3)CC1	-	-	-	7.3µM	15µM
CN(C)c1ccc(C(CNC(=O)c2ccc(C(C)(C)C)cc2)N2CCOCC2)cc1 (stereo not given)	.	.	.	16µM	21µM
CCC1CCCCN1C(=O)CSc1nc2c([nH]c3ccccc32)c(=O)n1C (stereo not given)	-	-	-	18.4µM	20.6µM
CC(=O)OCCSc1c(-c2ccccc2)c2cc(Cl)ccc2[nH]c1=O	-	-	-	-	?
Cc1ccccc1C1c2[nH]c3ccccc3c2C[C@H]2C(=O)N(c3ccccc3C(=O)NCCCN3CCOCC3)C(=O)N12 (stereo not given in full)	-	-	-	23µM	16µM
COc1cc(NC(=O)COc2ccc(Cl)cc2)ccc1-c1cc2ccccc2oc1=O	?	?	-	4.1µM	4.6µM
Cc1ccccc1-c1cncnc1N1CCNCC1	.	.	.	-	-
COC(=O)[C@@]12C[C@@H](CC(=O)NCC3CCCCC3)C(=O)N(Cc3ccco3)C1=CCC(C)(C)C2	-	?	-	?	?
COc1ccc2nc(C)cc(SCC(=O)NNC(=O)COc3cccc4ccccc34)c2c1	?	?	-	-	?
Cc1c(OC(C)C(=O)NCCCN2CCOCC2)ccc2c1oc(=O)c1ccccc12 (stereo not given)	-	-	-	?	-
COC(=O)c1ccc(COc2ccccc2/C=N/NC(=O)c2cccnc2)cc1	?	?	-	?	?
COCCn1c(=NC(=O)/C=C/c2cccs2)sc2cc(NC(C)=O)ccc21	-	-	-	?	23.1µM
C[C@]12c3[nH]c4ccc(Cl)cc4c3CCN1C(=O)[C@@H](CC(=O)NCc1ccco1)C[C@@H]2C(=O)N1CCOCC1	-	-	-	18µM	21µM
COc1ccc2cc(CN(CC3CCCO3)C(=S)Nc3ccccc3)c(=O)[nH]c2c1 (stereo not given)	15µM	26µM	?	5.2µM	6.5µM
CN1CCCC2(CCN(C(=O)c3cnccn3)CC2)C1	.	.	.	-	-
Cc1ccccc1COC(=O)c1cc([N+](=O)[O-])ccc1N1CCOCC1	?	?	-	?	?
CCN(CC)c1ccc(C=C2SC(=S)NC2=O)cc1	-	-	-	13µM	?
CC/C(=N\NC(=O)c1cc(C)oc1C)c1ccc(OC(F)F)cc1	-	-	-	?	?
O=c1oc2ccc3ccccc3c2cc1-c1nnc(Nc2cccc(C(F)(F)F)c2)s1	.	.	.	-	-
OC(c1ccccc1)(c1ccccc1)C1CCN(CCCOc2cccc(OC(F)(F)F)c2)CC1	16µM	18µM	-51	16µM	16µM
SMILES	HT1080 IDH1KD tx	HT1080-NT tox	IL-1B inflam inh	DT40 TDP1 CPT	TDP1 cell noCPT
COc1cc(/C=C2\C(=O)ON=C2c2ccccc2)cc(OC)c1OC	-	?	-117	?	16µM
COc1ccccc1N(Cc1ccccc1)S(=O)(=O)c1cccc(C(=O)O)c1	-	-	-	-	-
COc1cc2sc(-c3ccc(S(C)(=O)=O)cc3)c(C(=O)NCc3ccc(C)o3)c2cc1OC	-	-	-	?	13µM
CN(C)C=Nc1c(C(=O)c2ccccc2)sc2nccc(N(C)C)c12	-	-	-54	-	?
Cc1ccccc1C1N=C2Oc3ccccc3C=C2C(=O)N1 (stereo not given)	-	-	-	6.5µM	5.8µM
CCC[C@@H](CN1CCC[C@H]1CN1C(N)=NC[C@@H]1Cc1ccccc1)N1C[C@@H]([C@H](C)CC)N(CCc2ccc(Cl)c(Cl)c2)C1=N	-	-	?	?	?
O=C(O)c1ccc(Cl)c(S(=O)(=O)N(Cc2ccccc2)c2ccc(Cl)cc2)c1	-	-	-	-	-
CCN(CC(=O)Nc1ccc2c(c1)OCCO2)C(=O)/C=C/c1cccc(OC)c1OC	-	-	-	-	-
CCOC(=O)C1(CC2CC2)CCN(Cc2ccc3cccc(F)c3n2)CC1	-	-	?	20.6µM	16.4µM
Cc1cccc(C)c1NC(=O)CSC(=O)c1sc2ccccc2c1Cl	-	-	.	-	-
CCN1CCN(c2ccc(S(=O)(=O)N3CCCCC3)cc2NC(=O)c2cccc(C(F)(F)F)c2)CC1	-	-	-72	?	18µM
C=CCc1cccc2cc(C(=O)N3CCN(C(=O)c4ccco4)CC3)c(=O)oc12	-	-	-	-	-
Cc1ccccc1OCCn1c(CCNC(=O)C(C)C)nc2ccccc21	-	-	-	-	?
CC(=O)c1cc2c(cc1NC(=O)c1cc(C)nn1-c1ccccc1)OCO2	-	-	-	5.2µM	3.7µM
COc1ccccc1N1CCN(C(=O)C2CCN(S(=O)(=O)c3ccc4c(c3)CC(C)N4C(C)=O)CC2)CC1 (stereo not given)	-	-	-	?	11.6µM
CCOC(=O)/C=C/C(=O)Nc1ccc(S(=O)(=O)Nc2c(C)cc(C)cc2C)cc1	-	?	-72	7.3µM	16µM
CN(C)c1ccc(CN(CC2CCCO2)C(=O)COc2ccccc2Cl)cc1 (stereo not given)	.	.	.	?	18.4µM
OC(COc1ccc(OCC(O)CN2CCN(Cc3ccccc3)CC2)cc1)CN1CCN(Cc2ccccc2)CC1 (stereo not given)	-	-	?	?	?
Cc1ccccc1NC(=O)N1CCNC(=O)C1CC(=O)Nc1cc(Cl)ccc1Cl (stereo not given)	-	-	-	-	-
CCOC(=O)C1(CCOc2ccccc2)CCN(Cc2cccc(OC)c2)CC1	-	-	-	23µM	15µM
COc1ccc(CN2CCN(Cc3csc(C(C)=O)c3)CC2CCO)c(C)c1C (stereo not given)	?	?	-	-	10.3µM
CCc1ccc(NC(=O)N(Cc2cn(CC)c3ccccc23)C2CCCCC2)cc1	.	.	.	7.3µM	12µM
Cc1ccc(Cn2cnc3c(cnn3C(C)(C)C)c2=O)cc1	-	?	-	26µM	13µM
O=C1c2cc([N+](=O)[O-])cc3cc([N+](=O)[O-])cc(c23)C(=O)N1c1ccccn1	-	-	-99.7	20.6µM	18.4µM
C=CCNC(=S)Nc1sc2c(c1C(N)=O)CCCC2	-	-	-	?	?
COc1ccc(NC(=O)c2cc(=O)c3ccc(C)c(C)c3o2)cc1Cl	.	.	.	-	?

Screening results from PubChem BioAssay.
